Data on 40 compounds can be found in PubChem BioAssay (NCI).

Where “and” joins values, the source holds several entries; their conditions need not be identical. Equal values may be shown once. Compounds without any hit were thinned out: in the full panel of roughly 83,000, 20% have a hit.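 Testing used 96-well plates and a 48-hour single-concentration exposure. Example: -40 means 40% of the starting cells died.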 Calls of active or inactive are those of the source. The calls were made as follows: active = growth percent below 10; inactive = the rest.

This test relates to HL-60(TB) leukemia. In words: NCI-60 one-dose screen, 48 h (100 = growth as untreated, 0 = no growth, -100 = all killed). Conditions: 10 µM unless noted.
For `CCC(O)c1ccccc1` (stereo not given), the growth is 98.6% (inactive) and 77.4% (inactive).

`Clc1ccc2c(c1)N(c1ncnc3ccc(-c4cnc5[nH]ncc5c4)cc13)CC2`: the growth is 34.5% (inactive).

On to `CCCC(=O)Oc1ccc(/C(=C(\C)c2ccc(OC)cc2)c2ccc(OCCN3CCCCC3)cc2)cc1`, for which the growth was 89.6% (inactive).

Take `OCC1CCC(O)C(CO)N1` (stereo not given): the growth was 98.2% (inactive).

As to `Cc1c(C(=O)NCCN2CCOCC2)cn2ncnc(Oc3ccc(NC(=O)Nc4ccc(Cl)c(C(F)(F)F)c4)cc3)c12`, the growth was -0.946% (active).

With `O=c1c2cc(F)ccc2sc2c(Nc3cccnc3)nc3ccccc3c12`, the growth was 88.5% (inactive).

For `O=C(OCc1ccccc1)c1ccccc1`, the growth was 132% (inactive) and 98.4% (inactive).

Take `Nc1cc2ccccc2c(O)c1O`: the growth is 4.42% (active).

On to `NC(=O)NO`, for which the growth was 82.9% (inactive) and 72.8% (inactive).

As for `COc1cccc(OC(=O)c2ccccc2)c1OC(=O)c1ccccc1`, the growth is 69.6% (inactive).

In the case of `CC(C)C1C2=C(NCCN1C(=O)Cc1ccccc1)C(C)(C)N(Cc1ccccc1)C2=O` (stereo not given), the growth is 100% (inactive).

On to `C=C1C(=O)O[C@H]2[C@H]1CC/C(COC(=O)/C=C\C(=O)NCc1ccc(Cn3c(=O)sn(-c4ccc(Cl)cc4)c3=O)cc1)=C\CC[C@@]1(C)O[C@@H]21`, for which the growth is -52.5% (active).

Turning to `CCOC(=O)Nc1nc2ccccc2[nH]1`, the growth was 101% (inactive) and -38.2% (active).

Regarding `COc1cc(/C=C/C(=O)c2ccc(Nc3ncnc4cc(OC)c(OC)cc34)cc2)cc(OC)c1`, the growth is 94.2% (inactive).

Take `N/N=C(\C(=N\N)c1ccccc1)c1ccccc1`: the growth is 84.7% (inactive).

As for `CC(C)NCCCNC1=C(Cl)C(=O)c2ccccc2C1=O`, the growth was 11.5% (inactive).

In the case of `O=C(/C=C/c1ccc(Cl)cc1)c1ccc(O)c(CN2CCN(c3cc4c(cc3F)c(=O)c(C(=O)O)cn4C3CC3)CC2)c1`, the growth is 51.5% (inactive).

In the case of `Cc1oc2ncnc(Nc3ccccc3)c2c1C(=O)NCCO`, the growth is 64.9% (inactive).

`Cn1c(=O)cc(NC(=O)CN2CCN(c3cc4c(cc3F)c(=O)c(C(=O)O)cn4C3CC3)CC2)[nH]c1=O`: the growth is 98.2% (inactive).

Regarding `Cc1cc(C(c2ccccc2)c2ccccc2)ccc1NS(=O)(=O)c1ccccc1`, the growth was 78.5% (inactive).

In the case of `OCC(O)C(O)CC1SCCS1` (stereo not given), the growth is 46% (inactive).

Turning to `O[C@H](c1cc(C(F)(F)F)nc2c(C(F)(F)F)cccc12)[C@@H]1CCCCN1`, the growth is 52.8% (inactive) and 50.7% (inactive).

For `O=C(O)C1C2C=CC(C2)C1C(=O)O` (stereo not given), the growth was 25.8% (inactive) and 104% (inactive).

On to `COc1cc(NC(=O)CCSc2nc3ccccc3c(=O)n2CCc2ccccn2)cc(OC)c1OC`, for which the growth was 99.1% (inactive).

In the case of `COC1(OC)N=C(N)C2(C#N)C3(C(=O)Nc4ccccc43)C12C#N` (stereo not given), the growth is 72.5% (inactive).

As to `COc1cc(OC)cc(-c2n[nH]nc2-c2ccc3c(c2)OCO3)c1`, the growth is 8.65% (active).

For the compound `COc1cc(C2CC(c3ccc(Cl)cc3)=NN2c2ccc(Cl)cc2)cc(OC)c1OC` (stereo not given), the growth is 97.9% (inactive).

For `CC[N+](CC)(CC(=O)Nc1c(C)cccc1C)Cc1ccccc1`, the growth was 79.6% (inactive) and 94.7% (inactive).

`CC#CC#Cc1cccc(=O)o1`: the growth is 18.1% (inactive).

Take `O=C(CCc1nnc2sc(-c3ccc(Cl)cc3Cl)nn12)c1nc2ccccc2[nH]1`: the growth is 3.48% (active).

In the case of `CCOC(=O)C1OC2(CCCC2)OC1C(=O)OCC` (stereo not given), the growth is 87.4% (inactive).

`O=C(CCc1nnc(Cn2cnc3nc[nH]c3c2=O)o1)c1nc2ncccc2[nH]1`: the growth was 99.9% (inactive).

In the case of `COc1ccc(C2SC(C)C(=O)N2CCc2cccs2)cc1OC` (stereo not given), the growth is 74.5% (inactive).

For `COc1cc(C2CC(C3C(=O)N(C)C(=O)N(C)C3=O)=NN2c2cc(Cl)cc(Cl)c2)cc(OC)c1OC` (stereo not given), the growth is 98.6% (inactive).

Turning to `CCn1cc(C(=O)O)c(=O)c2cc(F)c(N3CCN(CC(=O)Nc4ccc(C(C)=O)cc4)CC3)cc21`, the growth is 95.7% (inactive).

Take `CN(CCc1ccccn1)c1ccccc1`: the growth is 34.4% (inactive).

Turning to `CC(C)Cn1cnc2c3ccccc3nc(NCn3nc(-c4cc(Cl)cc(Cl)c4Cl)oc3=S)c21`, the growth is 43.8% (inactive).

Turning to `Nc1c2c(nc3ccc(Br)cc13)CC(c1ccccc1)CC2=O` (stereo not given), the growth is 10.7% (inactive).

For `O=C(Cc1ccccc1)c1ccc(Cl)cc1`, the growth was 111% (inactive).

With `CCOC(=O)CC[C@H](NC(=O)c1ccc(NC)c2ccccc12)C(=O)OCC`, the growth is 105% (inactive).
